Laboratory results published in PubChem BioAssay AID651599 (National Center for Advancing Translational Sciences (NCATS), 2012).
Results filed as inconclusive are left out. Entries that show only a call come without a potency. Activity calls are given as the source filed them. Calls follow the shape of the dose curve; as a rule, active = well fitted inhibition curve with a large enough effect; inconclusive = small, poorly fitted or top-dose-only effect; inactive = no such curve, though single readings can be large or run the other way.

molecular target: Tumor susceptibility gene 101 protein (Homo sapiens) (UniProt Q99816); assay: qHTS Assay for Iinhibitors of HIV-1 Budding by Blocking the Interaction of PTAP/TSG101: Hit Validation in TR assay; conditions: Tsg101 binding domain + Texas Red-labeled PTAP peptide, fluorescence polarization, 20 min; series mostly up to 57.5 µM
Procedure, shortened: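 Texas Red-PTAP peptide (50 nM) binding to Tsg101 binding domain (10 uM), both final, in pH 7.5 HEPES buffer, read as polarization after 20 min at room temperature; compounds pinned before peptide addition.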

Tumor susceptibility gene 101 protein (Homo sapiens), sequence (Q99816 whole entry, looked up, the tested form may be a part): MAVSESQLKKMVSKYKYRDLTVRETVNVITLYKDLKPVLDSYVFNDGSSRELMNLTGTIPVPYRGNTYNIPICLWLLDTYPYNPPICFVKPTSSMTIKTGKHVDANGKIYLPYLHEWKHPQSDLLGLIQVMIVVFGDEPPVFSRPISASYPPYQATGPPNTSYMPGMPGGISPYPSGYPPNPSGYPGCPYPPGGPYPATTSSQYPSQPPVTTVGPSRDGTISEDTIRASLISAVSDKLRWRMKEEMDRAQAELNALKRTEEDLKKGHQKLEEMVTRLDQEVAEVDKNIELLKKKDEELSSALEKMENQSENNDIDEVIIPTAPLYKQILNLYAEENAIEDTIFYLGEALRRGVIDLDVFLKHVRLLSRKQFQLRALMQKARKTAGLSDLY

SMILES	Potency
CCN(CC)c1ccc2cc(-c3nnc(-c4ccncc4)o3)c(=O)oc2c1	inactive
N=c1oc2ccc3ccccc3c2cc1-c1nc(-c2ccccc2)cs1	inactive
O=C(NCc1cc(C(F)(F)F)ccc1Cl)c1cccc2c1C(=O)c1ccc(N3CCC(Cc4ccccc4)CC3)cc1S2(=O)=O	inactive
CCOC(=O)Cn1c(=O)c(-c2cc(Br)ccc2N)nc2ccccc21	inactive
c1ccc(-c2cnn3c(-c4ccccc4)c(-c4ccccc4)nc3n2)cc1	inactive
O=C(NCc1ccc(F)cc1)c1cccc2c1C(=O)c1ccc(N3CCC(Cc4ccccc4)CC3)cc1S2(=O)=O	inactive
CC(OC(=O)c1c2c(nc3ccccc13)/C(=C\c1ccc3c(c1)OCO3)CCC2)C(=O)Nc1ccc(S(N)(=O)=O)cc1 (centres undefined)	inactive
CC(=O)Nc1ccc(Nc2c3c4c(cccc4n(C)c2=O)C(=O)c2ccccc2-3)cc1	inactive
COc1cccc(C2C3CN(C)CC=C3C(C#N)=C(N)C2(C#N)C#N)c1OC (centres undefined)	inactive
CC(C)c1cc(=O)oc2c3c4c(cc12)CCCN4CCC3	inactive
COc1ccc2ccccc2c1C(O)c1nccn1C (centres undefined)	inactive
CCCCN(C)C1=CC2=CC(=C(C#N)C#N)CCC2CC1 (centres undefined)	inactive
Cc1cccc(-n2c(O)c(C=Nc3ccc4c(c3)OCO4)c3ccccc3c2=O)n1	inactive
Cc1ccccc1-n1c(SCc2c(C)noc2C)nnc1-c1cccnc1	inactive
CCOc1ccc(S(=O)(=O)N2CCc3cc(OC)c(OC)cc3C2)cc1	inactive
Cc1ccc(N2C3=C(C(=O)CC(C)(C)C3)C(c3cn(C)nc3C)C3=C2CC(C)(C)CC3=O)cc1	inactive
O=c1[nH]c(=O)n(-c2cc(Br)c(O)c(Br)c2)cc1Br	inactive
Cc1ccc[n+](-c2nc([O-])sc2C=O)c1	inactive
Cc1ccc(NC(=O)/C(C#N)=C(\N)C(Cl)(Cl)Cl)nc1	inactive
O=S(=O)(Nc1nc2n(n1)C(c1ccccc1)C=C(c1ccc(Cl)cc1)N2)c1ccccc1 (centres undefined)	inactive

SMILES	Potency
COC(=O)c1cc2c(N)c(C(=O)c3ccc(Cl)cc3)sc2nc1C(OC)OC	inactive
Cc1cc[n+](-c2[nH]c(=O)sc2/C=N/N=C(\[O-])c2ccccc2)cc1C	inactive
Cc1ccc(CNC(=O)C2CCCN(S(=O)(=O)c3c(C)[nH]c(=O)[nH]c3=O)C2)cc1 (centres undefined)	inactive
CCOC(=O)c1cc2n(c1N)-c1ccccc1C2=O	inactive
C/C(=N/NC(=O)c1ccncc1)c1cc2ccc(O)cc2oc1=O	inactive
COc1ccc(/C(O)=C/c2nc3ccccc3n(-c3ccccc3)c2=O)cc1	inactive
ClCc1nc2ccccc2n1Cc1ccccc1	inactive
Cc1ccc(N=Cc2c(O)n(-c3nccs3)c(=O)c3ccccc23)c(C)c1	inactive
CCc1ccc[n+](-c2[nH]c(=O)sc2/C=N/NC([S-])=Nc2ccccc2)c1	inactive
CN1C(=O)NC(c2ccccc2[N+](=O)[O-])C2=C1CCCC2=O (centres undefined)	inactive
NC(=O)c1ccccc1NCC(=O)c1ccc(F)cc1	inactive
CN1CCc2c(sc3c2C(=O)NC(c2ccco2)N3)C1 (centres undefined)	inactive
Clc1ccc(C2=CC(c3ccco3)n3ncnc3N2)cc1 (centres undefined)	inactive
Cn1c(=O)c2[nH]c(COc3ccccc3)nc2n(C)c1=O	inactive
COc1ccc(C(=O)c2sc3nc(C)cc(-c4cccs4)c3c2N)cc1	inactive
COc1ccc(-c2onc3ccc(C(C)=O)cc23)cc1	inactive
COc1ccc(NC(=O)c2nc(-c3ccc(C)cc3)n3c2CCCCC3)cc1	inactive
Cn1cc(/C=C(\C#N)C(=O)Nc2ccccc2O)c2ccccc21	inactive
Nc1c(C(=O)O)sc2nc(-c3ccccc3)cc(-c3ccc(Cl)cc3)c12	inactive
